Assay results from PubChem BioAssay (EPA / NIEHS).
Activity calls are given as the source filed them. Rule for the calls: active = hit-call score of the fitted dose curve at least 0.9, where 1 is the maximum; inactive = score below 0.9.

experiment: ATG_NFI_CIS: Attagene CIS-FACTORIAL HepG2 Assay for human Nuclear Factor I (NFI) (AID 2282989); conditions: HepG2 cis-regulatory reporter, NFI response element transcription; actives raise or lower the signal
Experimental: ATG_CIS is a cell-based, multiplexed-readout assay that uses HepG2, a human liver cell line, with measurements taken at 24 hours after chemical dosing in a 24-well plate.ATG_NFI_CIS is one of 52 assay component(s) measured or calculated from the ATG_CIS assay. It is designed to make measurements of mRNA induction, a form of inducible reporter, as detected with fluorescence intensity signals by Reverse transcription polymerase chain reaction (RT-PCR) and Capillary electrophoresis technology.Data from the assay component ATG_NFI_CIS was analyzed into 1 assay endpoint. This assay endpoint, ATG_NFI_CIS, was analyzed with bidirectional fitting relative to DMSO as the negative control and baseline of activity. Using a type of inducible reporter, measures of mRNA for gain or loss-of-signal activity can be used to understand the reporter gene at the transcription factor-level as they relate to the gene NFIA. Furthermore, this assay endpoint can be referred to as a primary readout, because this assay has produced multiple assay endpoints where this one serves a reporter gene function. To generalize the intended target to other relatable targets, this assay endpoint is annotated to the dna binding intended target family, where the subfamily is nuclear factor I.
Human liver HepG2 cells are transiently transfected with multiple reporter transcription units (MRTUs) in 6-well plates using FuGene 6 reagent (Roche; 3 ml FuGene/1 mg DNA). The MRTU constructs are regulated by a cis-regulating element (promoter). […] A major difference between the CIS and TRANS system is that in CIS activities of endogenous TFs are measured, whereas the TRANS assay evaluates changes in activities of exogenous, chimeric NR-Gal4 proteins. […] At the end of 24 hour incubation, total RNA was isolated using TriZol reagent (Invitrogen). The isolated RNA is then reverse-transcribed using oligo(dT) primer and Mo-MLV reverse transcriptase (Invitrogen) with DNAse I (Ambion) treatment for 30 min. The one-tenth of the produced cDNA was amplified by PCR using Taq DNA polymerase (Invitrogen) and two reporter sequence-specific primers. The PCR products were fluorescently labeled by primer extension with 6-arboxyfluorescein (6-FAM) 5'-labeled reporter sequence-specific primer (2 min at 95 C, 20 s at 68 C and 10 min at 72 C) and these products were digested with 5U of HpaI (New England Biolabs) for 2h at 37 C. The fragments were purified using Qiaquick PCR columns (Qiagen), analyzed on an ABI 3130xL genetic analyzer (Applied Biosystems) with peak positions identified by using a set of X-rhodamine (ROX)-labeled MapMarker1000 molecular weight standards (BioVentures). The raw capillary electrophoresis data was processed using Attagraph software (Attagene).

With c1ccc(Nc2ccc3ccccc3c2)cc1 as the compound, how does the outcome read?
The outcome was “inactive”.

For c1cc(OCC2CO2)ccc1Cc1ccc(OCC2CO2)cc1 (stereo not given), which outcome is on record?
The outcome was “inactive”.

For Nc1ccc([N+](=O)[O-])cc1N, which outcome is on record?
The outcome was “inactive”.

With C#CC1(O)CCCCC1 as the compound, how does the outcome read?
Its outcome is “inactive”.

Which outcome does the source give for CCOP(=O)(OCC)Oc1ccc([N+](=O)[O-])cc1 here?
Its outcome is “inactive”.

For COc1cc(OC)nc(Oc2cccc(Oc3nc(OC)cc(OC)n3)c2C(=O)O)n1, which outcome is on record?
The outcome was “inactive”.

Which outcome does the source give for S=c1[nH]c2ccccc2[nH]1 here?
The outcome was “inactive”.

With [CH3][Sn]([Cl])([Cl])[Cl] as the compound, how does the outcome read?
Its outcome is “inactive”.

With CCCCOC(=O)CCC(=O)OCCCC as the compound, how does the outcome read?
Its outcome is “inactive”.

For O=C(O)c1cc[c]([Hg][Cl])cc1, which AC50 is on record?
Its AC50 is 11.1 µM (active).

Which outcome does the source give for C=CC(=O)OCCCCOC(=O)C=C here?
The outcome was “inactive”.

Which AC50 does the source give for CCC(C)c1cc([N+](=O)[O-])cc([N+](=O)[O-])c1OC(=O)C=C(C)C (stereo not given) here?
Its AC50 is 25.5 µM (active).

Which outcome does the source give for O=C(O)C(Br)Br here?
Its outcome is “inactive”.

For ClC1=C(Cl)[C@]2(Cl)[C@@H]3[C@@H](Cl)[C@H](Cl)C[C@@H]3[C@@]1(Cl)C2(Cl)Cl, which outcome is on record?
The outcome was “inactive”.

With CC(=O)c1cc2c(cc1C)C(C)(C)C(C)CC2(C)C (stereo not given) as the compound, how does the AC50 read?
Its AC50 is 25.4 µM (active).

With O=C1C=CC(=O)C=C1 as the compound, how does the outcome read?
The outcome was “inactive”.

For Cc1ccc(OP(=O)(Oc2ccc(C)cc2)Oc2ccc(C)cc2)cc1 (tested in a mixture with another compound), which outcome is on record?
Its outcome is “inactive”.

For CC1(C)C(=O)NC(=O)NC1=O, which outcome is on record?
The outcome was “inactive”.

With CC(C)CCCCCCCOC(=O)c1ccccc1C(=O)OCCCCCCCC(C)C as the compound, how does the outcome read?
The outcome was “inactive”.

With CC(C)COP(=O)(OCC(C)C)OCC(C)C as the compound, how does the outcome read?
Its outcome is “inactive”.

For COC(=O)c1ccccc1S(=O)(=O)NC(=O)Nc1nc(C)cc(C)n1, which outcome is on record?
The outcome was “inactive”.

Which outcome does the source give for Nc1ccc(Cl)c(Cl)c1 here?
Its outcome is “inactive”.

With CCc1cc(C)cc(CC)c1-c1c(OC(=O)C(C)(C)C)n2n(c1=O)CCOCC2 as the compound, how does the outcome read?
Its outcome is “inactive”.

Which outcome does the source give for CCOC(=O)C1OC1(C)c1ccccc1 (stereo not given) here?
Its outcome is “inactive”.

Which outcome does the source give for Cc1ccccc1CCl here?
The outcome was “inactive”.

With CNC(=N[N+](=O)[O-])NCC1CCOC1 (stereo not given) as the compound, how does the outcome read?
Its outcome is “inactive”.

Which AC50 does the source give for Nc1ccccc1C(=O)Oc1ccc2ccccc2c1 here?
The AC50 was 85.4 µM (active).

With CN(C)C(=O)C(c1ccccc1)c1ccccc1 as the compound, how does the outcome read?
The outcome was “inactive”.

For COC(C)(C)CCC[C@H](C)C/C=C/C(C)=C/C(=O)OC(C)C, which outcome is on record?
Its outcome is “inactive”.

With CCNCC as the compound, how does the outcome read?
Its outcome is “inactive”.

With O=C(NC(=O)c1c(F)cccc1F)Nc1ccc(Oc2ccc(C(F)(F)F)cc2Cl)cc1F as the compound, how does the outcome read?
The outcome was “inactive”.

For [N-]=[N+]=CC(=O)OC[C@H](N)C(=O)O, which outcome is on record?
The outcome was “inactive”.

With CCC(Br)(CC)C(=O)NC(N)=O as the compound, how does the outcome read?
Its outcome is “inactive”.

For C=CC(=O)OCC(CC)CCCC (stereo not given), which outcome is on record?
Its outcome is “inactive”.

With O=P1(NCCCl)OCCCN1CCCl (stereo not given) as the compound, how does the outcome read?
The outcome was “inactive”.

Which outcome does the source give for Oc1cc(Cl)ccc1Cl here?
The outcome was “inactive”.

With C=Cc1cccc(CCl)c1 as the compound, how does the outcome read?
Its outcome is “inactive”.

Which outcome does the source give for CCC1CCC(=O)O1 (stereo not given) here?
The outcome was “inactive”.

For CC(C)(C)C(O)C(Oc1ccc(-c2ccccc2)cc1)n1cncn1 (stereo not given), which outcome is on record?
The outcome was “inactive”.

With CN(C)N as the compound, how does the outcome read?
The outcome was “inactive”.
